Experimental data: PubChem BioAssay AID1508600 (Functional Genomics Laboratory (NCATS/FGL), 2020)
Hit rate of the full screen: of about 53,000 sequences, about 3,700 (7%) were called active.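 How the source made its calls: active means gene knockdowns whose robust z-score for IL-1 alpha signal is at least 2 or at most -2, so actives lie on both sides; inactive means the rest.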 Shown is part of a subset that was picked to be rich in actives.

assay: Components of the Cytosolic LPS Sensing Pathway: Gene Identification via Genome-wide siRNA Screen; details: RAW264.7 macrophages, IL-1a HTRF, actives lie on both sides, screened at 100 nM (by protocol), cells primed 5 h with Pam3CSK4 first;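 further: robust z of the log signal after scaling to non-targeting control siRNA wells of the plate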
How it was run: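 Three distinct siRNAs per gene were tested singly at 100 nM in RAW264.7 macrophages. Following Pam3CSK4 priming and 24 hour LipidA transfection, IL-1a secretion was read by HTRF.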

z-score, inactive:
GCGAAGACGGAAGCAUAUUTT against Emc8 0.12, GGGUACCUCGUGGUACAUUTT against Rapgef3 0.352, GCUAGAUGUAGAUAGAUAATT against Plekhm3 -0.569, GGUUGCUUGGAAUUAAAAGTT against Klhl1 -1.58, GGUGGAGACAGAAAUCCAATT against Amot 0.23, GGUUUGGCAGAAGUGCAUGTT against Npff -0.801, GGUCAUCAUGAGCCCAUGUTT against Olfr1341 -1.72, GGAAGAGGAGGAGUACAAGTT against Fnbp1 -0.0804, GGUGCUGACUCCGACUAAATT against Nhsl1 1.2, GGAUAGUUUUGUGUUUGAUTT against Gab2 0.932, GCGUGAUUGACAACUGGUUTT against Cphx1 0.236, CCACGAAGAGCAAGAAAACTT against Gm5941 -1.15, GGUGGAGAUCAAACCAGAGTT against Rps15 1.4, CCUACUCUGGUAAAACCUUTT against Immp1l -0.365, UGAAGGCAAAUCACUCUUUTT against Olfr181 -0.042, GGGUUUGAUUCAUCAAAAATT against Peli1 0.314, GGUCAGGUUGCCAAGAAGGTT against Sbds 1.59, GCAAAAAGGCAGUAUUCUATT against Atp23 0.449, GGAACUAAAUCUUCCAUCCTT against Chit1 -1.02, GCACAACGGUUCGUUGUUATT against 4933427E11Rik -1.17, GGCAGAAAAGAUAGCAUCUTT against Cops4 0.413, CGAUGAGACCAACAUCUUUTT against Gpr162 0.476, GGAAAUACUCUCAUCAUCGTT against Olfr214 -1.17, GGCCCUUCCAGAAGAUACATT against Speer3 -1.1, GGAUCUCACAGUGAAGAAGTT against Krba1 0.392, GGUCCUUGCAUUUCAUCAATT against A630005I04Rik 1.6, GGUUUUAAAGCAAUGAGCATT against Olfr995 -1.2, CGAGCAUUCACCGUACGUATT against Id4 0.0542, CGAUUUCCUUGGCACCAAUTT against Arhgap1 -0.675, CCGACAAACGCAAGGUGAUTT against Rtl8c -0.382, GGUCUACAGCUACCUGAAUTT against Npc2 0.105, CCAGAAAUUGACAAAAAGUTT against Etfa 0.492, GCAUCAGUAGAAACCCACATT against Tmigd3 0.872, GGCAGGAGAUGGUAACUGCTT against Phc2 1.08, GUUUCUCCAUGGAGUCAUUTT against Psmb5 -0.742, CCGACACGUUCUCAAUGUCTT against Gss -0.496, GGUCAUUCAGUGGUGCACCTT against Skp1 -0.00227, GGAGACAUGGACCAUGGCUTT against Mapt 0.37, GCUAGUUAAUGGUAACAUATT against Sult1d1 -1.68, GGAAGUUUCUGGAAACACATT against Mbd3 -0.487, GACUGCUUCCUUCUGACUGTT against Olfr399 -0.575, GGCAAAGCACCUUUAUCUGTT against G430095P16Rik -0.664, GGUCGCUACAAGAUGACUUTT against Hapln4 0.289, GGCUCCUGUGCAUAUCUAATT against Olfr116 -0.449, GGAAAUAGAUCCUUUUUGATT against 2510039O18Rik 0.861, CGGGAACAUAUCAGACUAATT against Mcm3ap -0.844, GCUUUAGAUACGUGAUUAGTT against Desi2 -0.125, GGACAAUCUGAUUCAAGUATT against Ms4a2 0.104, GGCUACAAAGAUGCAGACUTT against Pi4k2a 0.22, GCCACUCACCUGUAGUUCUTT against BC049715 0.0758, GGUGUCCAAUUGCCCUAUCTT against Tnfrsf12a -1.98, UCCAAGCUGUUGUUUAUACTT against Acsl1 -0.0655, GCGGAACAUCUUAGCUUAATT against Perm1 -0.111, GCUAUUUUCGUCACUUUCUTT against Tssk1 0.494, GGAACUGGACAAGGACGAUTT against Arhgdia 1.17, GCCUGAGGAAUCGUGACAUTT against Olfr51 -1.58, CCAUGUCGUAUGUGAUUCUTT against Hils1 -0.528, GGGACAAGUUGGAUUCUUGTT against Polr1e -0.96, GCGGAGGAGUUUUCUUCGATT against Susd4 0.93, GGUCAUUCUCCAAGAACUATT against Ugp2 -0.844, GCCAUGUGAGACUCUUAUATT against Slc2a9 0.62, GGCUGGCAAACUCAAAAAATT against Zfp385c -0.813, CGGAUACCUAGAGUGCAUCTT against Zfp42 0.725, GGGCUUUCUUGGUUUUAUCTT against Depp1 -0.377, CCAGAGUUUUAUAACGGAATT against Olfr1229 0.601, CCUUUCAAGGAGAUAUAAUTT against Gcm2 0.65, GCAGAUCCGAAUCAAUGAGTT against Twf2 0.504, GGUGCAGAGCUUGAGAUGATT against Anks3 -0.729, GGGCUUCACUUCCUUAGGATT against Cog3 0.0276, GGAGAAGCAUGGCUAUAACTT against Rcor2 -0.393, GGCCUAUCUUCUUUACAUATT against Ctbs 0.348, GCUUCUAUUUUGGAUGAUGTT against Skint10 -1.2, GCCAUAUAAUUUGACAGAGTT against Tarm1 -0.0405, CCUUCUACUGGCAACCUAUTT against Zfp110 0.25, GGACUCCCUGGAUUUCAGATT against Rapgef3 -1.34, CGUUUGACACUUUUGCCUUTT against Mid1 1.09, GCCGUCUUUACAUUCCUGATT against Olfr605 0.8, GGCACACUCACUCCUUUGATT against Mis18bp1 0.145, GGACCUACUACGUAAACCATT against Nedd4 0.434, CGAGAAUACAUUGAGGAGUTT against Hook2 0.926, GGUGAUGAUCCCAUGGGUUTT against Ube2g2 -0.289, GGUCUUAAAGCAUGAGAAGTT against Med8 0.541, GGGACUGGAUCCUUGAUAUTT against Ebi3 0.677, GGCAAUGUCAGAGCUAAUCTT against Mettl25 0.596, GAAGCCUAAUCCCUUAAUCTT against Oas1g 1.07, GGUACCUCUUCUCCUAAAGTT against Vps16 0.106, AGAGGAAGCUCGAAAACGGTT against Zrsr2 -0.2, GGAUGCUCUAGUUCCAUUATT against Aym1 0.51, GGAUUUUGAAGACAUCUGUTT against Tubgcp4 0.396

z-score, active:
GGUCAAUGGAGUAGAUUUATT against Pard3 2.24, GGAUUUUCCAGGCAUGAGGTT against Ehd3 -2.24, GGAGUGGCCAUUAAAUUUATT against Slc17a8 2.75, GGUACCCACUAGAGGAUCATT against Madd -2.61, GCAGCACGAACUGAUGACGTT against Plcd3 -2.18, GCCGGAAUCAAGAUUAUCATT against Foxm1 -2.04, GUCUGAGCGACUGUCUCCATT against Mef2b -2.17, GGCCAUACGCAAGCUCAAGTT against Rtl5 -2.96, GGAGAAGAAAACAUCAAGUTT against Hrh3 2.52, GCCACUCACUAUGCUACUCTT against Pnpla2 -2.62, CGUGAUGAGUGAAAAUGAUTT against Cd34 -2.12, GGCCGAUUCCAUUGUACAGTT against Fam177a 3.54, GGAAUGGGAUUACACCUACTT against Mymk 2.67, GGUACAUGAUUACCAGCCUTT against Sdk2 -2.26, GCUUCUGCUUGUUCGCUAGTT against Usp17ld 2.7, GUACGUCAAGAGCCUGCGUTT against Fam110a -2.65, GGAGAAAGGAUUGUGUUUGTT against Clec10a 2.2, GGCAUCCAUGUGCUCUUUCTT against Tex13a -2.49, GAGCCAAGUACCAUCUAUATT against Olfr389 2.28
